Rows were chosen to be rich in hits. Some 2.3% of all compounds tested hit in one or more screens of this group.
BCLXL inh: Bcl-xL (human) inhibition; GST-Bcl-xL / FITC-Bim BH3 peptide fluorescence polarization; inhibition, % at 10.9 µM; Q07817; actives 0.7% (n = 320,000);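 active means inhibition above the mean of all tested compounds plus 3 SD, cutoff set per campaign, cut at about 30% in these data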;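 further: 0% = DMSO wells and 100% = unlabeled Bim-BH3 peptide competitor; inhibitors lower millipolarization by displacing the labeled peptide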
Target sequence (Q07817 whole entry, looked up): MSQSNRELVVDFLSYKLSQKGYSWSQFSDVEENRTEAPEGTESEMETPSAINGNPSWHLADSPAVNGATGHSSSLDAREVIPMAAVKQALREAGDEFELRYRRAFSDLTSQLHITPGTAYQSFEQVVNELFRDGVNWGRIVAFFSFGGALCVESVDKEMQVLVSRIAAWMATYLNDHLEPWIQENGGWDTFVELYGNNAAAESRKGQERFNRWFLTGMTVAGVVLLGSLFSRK
MCL1 BIM primary: disrupts human MCL1 binding to BIM-BH3 peptide; Q07820; GST-MCL1 / FITC-Bim-BH3 fluorescence polarization; inhibition, % at 10.9 µM; actives 0.68% (n = 320,000);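 active means inhibition above the mean inhibition of all tested compounds plus 3 SD, set per campaign, cut at about 40% in these data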;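 further: 0% = DMSO wells and 100% = unlabeled Bim-BH3 peptide control; higher means more loss of mP so more displacement of Bim peptide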
Target sequence (Q07820 whole entry, looked up): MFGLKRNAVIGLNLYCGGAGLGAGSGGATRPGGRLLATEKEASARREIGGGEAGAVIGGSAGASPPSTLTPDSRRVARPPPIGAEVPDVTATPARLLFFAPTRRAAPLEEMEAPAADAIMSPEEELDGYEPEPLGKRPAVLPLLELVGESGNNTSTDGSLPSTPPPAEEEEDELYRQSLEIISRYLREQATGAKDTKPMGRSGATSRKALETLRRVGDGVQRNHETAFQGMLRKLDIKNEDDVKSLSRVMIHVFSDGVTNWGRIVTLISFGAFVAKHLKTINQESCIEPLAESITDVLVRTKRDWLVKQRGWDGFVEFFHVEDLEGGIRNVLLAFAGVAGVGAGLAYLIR
Mcl-1 Bim block: human Bim-Mcl-1 interaction inhibition | Q07820 | Bead-based flow cytometry, Bim peptide-Mcl-1 binding | inhibition, % at 10 µM | actives 0.1% (n = 190,000); in the data active means inhibition above about 40%;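 further: 0% = no compound tracer wells and 100% = peptide blocker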
Mcl1-Noxa inh: Mcl-1/Noxa interaction inhibition | actives 1.5% (n = 220,000) | TR-FRET Mcl-1/Noxa peptide binding, 2 h | Q07820 | inhibition, % at 21.7 µM;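 active means compounds that cut the protein-peptide binding signal by more than 50% relative to plate controls in a single-dose test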;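 further: His-tagged Mcl-1 with rhodamine Noxa BH3 peptide and terbium anti-His antibody; 0% = Mcl-1 plus Noxa peptide wells and 100% = peptide-only wells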
GLD-1 RNA inh: GLD-1-TGE RNA interaction inhibition (C. elegans) | purified GLD-1 + fluorescein TGE RNA, fluorescence polarization | Q17339 | inhibition, % at 5.96 µM | actives 0.44% (n = 320,000);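 active means percent inhibition above a per-plate cutoff, the plate mean of test compounds plus 3 SD, cut at about 30% in these data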;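 further: 0% = DMSO wells with GLD-1 and probe and 100% = wells lacking GLD-1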
Mcl1 Bid PPI: disrupts binding of human Mcl-1 to Bid peptide | TR-FRET Mcl-1/Bid-Dy647 peptide binding, 1536-well | inhibition, % at 21.7 µM | actives 0.97% (n = 220,000) | AID 1021;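 active means compounds that cut the binding signal by more than half at the single screening dose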;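 further: His-tagged Mcl-1 with europium anti-His antibody binding Bid BH3 peptide; 0% = Mcl-1 plus peptide wells and 100% = peptide-only wells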
Bcl-xL conf: counter-screen for MCL1 inhibitors: confirmation of human Bcl-xL inhibitors | shares compounds with MCL1 BIM primary | inhibition, % at 10.9 µM | actives 54% (n = 1,700) | GST-Bcl-xL / FITC-Bim BH3 peptide FP binding;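 active means inhibition above a cutoff equal to the mean inhibition of all tested compounds plus 3 SD, cut at about 30% in these data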;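 further: 0% = DMSO wells and 100% = unlabeled Bim BH3 control peptide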
MCL1 BIM confirm: MCL1-BIM-BH3 interaction inhibition, confirmation. shares compounds with MCL1 BIM primary. GST-MCL1 / FITC-Bim-BH3 fluorescence polarization. inhibition, % at 10.9 µM. actives 61% (n = 1,700);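 active means inhibition above the average of all tested compounds plus 3 SD, cut at about 40% in these data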;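 further: 0% = DMSO wells and 100% = unlabeled Bim-BH3 control peptide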
Active calls of the source: *; x = no result given; + = active, no number.

SMILES | BCLXL inh | MCL1 BIM primary | Mcl-1 Bim block | Mcl1-Noxa inh | GLD-1 RNA inh | Mcl1 Bid PPI | Bcl-xL conf | MCL1 BIM confirm
CC1(C)CC(=O)C(C=Nc2cccnc2/N=C/C2=C(O)CC(C)(C)CC2=O)=C(O)C1 | 58.1* | 63.2* | -1.0 | -55.4 | 117.9* | -52.5 | 8.5 | 2.0
Oc1cccc2cc3cccc(O)c3c(O)c12 | 43.1* | 50.8* | 1.0 | 97.3* | 25.2 | -6.4 | 43.4* | 49.8*
COC(=O)CCC(=O)OC1(C)C(=O)C2=COC(c3ccc(OC)cc3)=CC2=C(Br)C1=O (stereo unspecified) | 33.0* | 56.0* | x | 50.5* | 16.0 | -40.8 | 32.4* | 56.9*
COCCCN=C1NN=C(c2cc(C)n(Cc3ccco3)c2C)CS1 | 0.0 | 2.7 | -2.0 | 16.9 | -0.4 | -42.1 | x | x
O=C(c1ccc([N+](=O)[O-])cc1)N1CCN(c2ncc(Br)cn2)CC1 | 0.0 | -2.8 | x | x | 4.6 | x | x | x
CCn1c(SCC(=O)c2ccc(O)c(O)c2)nnc1-c1ccccc1OC | 10.2 | 44.8* | 1.0 | 8.4 | -6.4 | -81.3 | 13.9 | 40.8*
NC(=O)c1ccccc1NC(=O)/C=C/c1ccccc1 | -7.0 | -11.8 | -6.0 | 10.9 | 2.5 | 8.6 | x | x
Cc1ccc2c(c1)c(=O)c1c3n2CCN(C(=O)CCl)C3CC1 (stereo unspecified) | 48.5* | 54.8* | 2.0 | 22.1 | 14.1 | -0.9 | 30.4* | 43.8*
C=CCn1c(C)cc(C2=NNC(=Nc3ccc(C)cc3)SC2)c1C | 8.0 | 9.3 | 2.0 | 10.6 | -2.5 | -11.4 | x | x
Cc1ccc2cc3c(N)c4c(C)ccc(C)c4nc3nc2c1 | x | x | 3.0 | -2.3 | x | 1.8 | x | x
O=c1[nH]c(S)c(/C=C2\C=Nc3ccccc32)s1 | 76.7* | 76.3* | x | 62.2* | 45.2* | -3.8 | 86.0* | 107.8*
Nc1ccc(-c2c3ccc(=O)cc-3oc3cc(O)ccc23)cc1C(=O)O | 106.2* | 117.9* | x | x | 63.5* | x | 104.1* | 111.9*
CCn1c(SCC(=O)c2ccc(O)c(O)c2)nnc1-c1ccccc1 | 1.4 | 13.4 | -4.0 | 13.3 | 8.6 | 5.5 | x | x
CC(C)N=c1scc(-c2ccco2)n1/N=C/c1ccc(O)c(O)c1 | 4.0 | 27.2 | 0.0 | 35.3 | 1.6 | -7.6 | x | x
CCOc1ccc(NC(=O)c2ccc3[nH]c(=O)c(=O)[nH]c3c2)cc1 | 4.1 | 1.5 | x | x | 2.2 | x | x | x
O=C(CS(=O)(=O)c1cn(Cc2ccc(Cl)cc2)c2ccccc12)N1CCCC1 | 5.3 | 7.3 | -1.0 | 3.0 | 5.3 | -19.3 | x | x
CC(C)C(C(=O)O)N1C(=O)/C(=C/C=C/c2ccco2)SC1=S (stereo unspecified) | 71.3* | 94.8* | 0.0 | 102.3* | 6.2 | 97.9* | 32.4* | 37.1
O=C1CC(c2ccc3ccccc3c2)NN1 (stereo unspecified) | 10.4 | 42.1* | x | x | 1.9 | x | 11.4 | 35.8
NC1=NC(=Nc2cccc(S(N)(=O)=O)c2)c2ccccc21 | 6.4 | 5.4 | x | 6.6 | -3.8 | -10.9 | x | x
Cc1ccccc1NC(=O)CSc1nnc(-c2ccco2)c(-c2ccco2)n1 | 27.0 | 52.4* | 0.0 | 87.4* | 5.2 | 47.1 | 35.0* | 86.2*
Cc1cccc(C)c1NC(=O)CSc1nnc(-c2ccco2)c(-c2ccco2)n1 | 57.7* | 95.8* | 2.0 | 101.6* | 11.8 | 45.8 | -18.7 | -4.1
O=c1[nH]c(Nc2ccccc2)cc2cc(Br)ccc12 | 11.7 | 9.2 | x | x | 3.5 | x | x | x
CCOC(=O)c1cc2c(=O)n3ccccc3nc2n(Cc2ccco2)c1=NC(=O)c1ccc(OC)cc1OC | 48.8* | 52.2* | 0.0 | 6.0 | 18.6 | -25.9 | 11.2 | 11.6
CCOC(=O)CSc1ccc2ccccc2n1 | 8.0 | 3.5 | 0.0 | 0.0 | 2.6 | -15.4 | x | x
CNC(=O)c1cc(C(=O)c2ccc(C(F)(F)F)cc2F)c[nH]1 | 3.8 | 65.8* | 0.0 | 7.4 | 2.2 | -10.8 | 2.2 | 5.7
SMILES | BCLXL inh | MCL1 BIM primary | Mcl-1 Bim block | Mcl1-Noxa inh | GLD-1 RNA inh | Mcl1 Bid PPI | Bcl-xL conf | MCL1 BIM confirm
CCOC(=O)Nc1ccc(NCc2ccc(F)cc2)nc1N | 141.4* | 191.2* | x | x | 132.3* | x | 35.6* | 30.6
Cc1ccc(O)c(CP(=O)(c2ccccc2)c2ccccc2)c1 | 6.0 | 4.7 | 16.0 | -0.6 | 8.5 | -19.7 | x | x
CC1(C)CCc2cc(S(=O)(=O)N3CCN(S(=O)(=O)c4c(F)cccc4F)CC3)ccc2O1 | x | x | x | x | 5.8 | x | x | x
Nc1cc(C(=O)O)c(N)c2c1C(=O)c1ccccc1C2=O | 155.3* | 180.4* | x | 96.1* | 112.4* | -86.3 | 161.2* | 195.1*
COc1cccc2c1C(=O)c1c(O)c3c(c(O)c1C2=O)C[C@](O)(C(C)=O)C[C@H]3O[C@@H]1C[C@@H](N)[C@@H](O)[C@@H](C)O1 | + | + | x | x | + | x | + | +
COc1ccccc1OCC(=O)Nc1cc(Cl)ccc1N1CCCCC1 | -1.7 | 0.1 | x | x | 1.4 | x | x | x
COc1ccc(C(=O)COC(=O)CCN=C2NS(=O)(=O)c3ccccc32)c(OC)c1 | 1.3 | 1.1 | x | x | 0.4 | x | x | x
O=C(NN1C(=O)/C(=C/C=C/c2ccco2)SC1=S)c1ccncc1 | 46.2* | 79.5* | x | 99.5* | 4.2 | 26.1 | 30.3* | 44.6*
COc1cccc(NC(=O)CSc2nnc(-c3ccco3)c(-c3ccco3)n2)c1 | 27.0 | 49.2* | x | x | 11.4 | x | 35.4* | 64.1*
Cc1c(CCC(=O)NCCCC(=O)O)c(=O)oc2cc3oc4c(c3cc12)CCCC4 | 3.1 | -3.0 | x | x | -1.8 | x | x | x
CC(C)N(C(=O)Nc1ccc2nsnc2c1)C(C)C | 52.0* | 66.3* | 1.0 | 0.7 | 28.1 | -57.8 | 28.4 | 24.3
Cc1cc(NS(=O)(=O)c2ccc(NC(=O)c3ccccc3C)cc2)no1 | 2.8 | -4.0 | x | x | 3.2 | x | x | x
CN(CC(=O)Nc1ccccc1C(F)(F)F)C(=O)c1ccc(N2C(=O)CCC2=O)cc1 | 0.3 | -6.5 | x | x | 7.6 | x | x | x
Cc1cc(C)n(-c2nc3ccccc3s2)n1 | 4.9 | 2.0 | -1.0 | -2.5 | 2.5 | -19.9 | x | x
CC(=O)C1=C(c2ccccc2)NC(=O)NC1c1ccc(O)c(O)c1 (stereo unspecified) | 12.5 | 81.2* | 1.0 | 16.7 | 7.3 | -81.4 | 23.2 | 35.8
O=C1COc2ccc(C(=O)COC(=O)/C=C/c3ccc(Br)o3)cc2N1 | 14.0 | 72.9* | x | x | -6.0 | x | 4.2 | 50.7*
CCOC(=O)COc1nc2c(c(-c3ccco3)c1C#N)CCc1ccccc1-2 | -2.8 | 3.4 | x | 30.5 | 7.9 | 48.9 | x | x
COc1ccc(-n2nc3c(c2NC(=O)CCl)CSC3)cc1 | 1.3 | -1.0 | x | x | -2.6 | x | x | x
Cc1ccc(NC(=O)N2C3CCCC2CC(NC(=O)C2CC2)C3)cc1 (stereo unspecified) | -3.3 | -1.9 | x | x | -4.2 | x | x | x

Screens (PubChem BioAssay)
